Test [1] can be described thus: optical density shifts of acrAB sulA E. coli – strain DRC41, OD650, 48 h, E. coli filamentation inducer project, primary screen (AID 1152).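 Also: E. coli MC1000 strain DRC41 lacking acrAB efflux pump and sulA.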 Conditions: higher = more signal, called active from +8 up or from −8 down.
Test [2] in a line: probe aLefty1 binding on compound microarray – biochemical, small-molecule microarray, 635/667 nm fluorescence, primary screen (AID 1153).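 Also: score merges spot fluorescence with signal-to-noise ratio from the scanned slide images.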 Conditions: higher = more signal.
Test [3] in a line: plasmodial surface anion channel blockers, osmotic lysis – cell-based, P. falciparum Indochina, OD700, 1 h, primary screen (AID 1154). Conditions: P. falciparum Indochina infected RBC osmotic lysis, higher = more signal, called active from +8 up or from −8 down.
The nature of test [4]: plasmodial surface anion channel blockers, osmotic lysis – cell-based, P. falciparum Indochina, OD700, 2 h, primary screen (AID 1155).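 Also: lysis reports solute entry through the parasite surface anion channel PSAC.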 Conditions: P. falciparum Indochina infected erythrocytes, higher = more signal, called active from +8 up or from −8 down.
Test [5] is described as follows: changes in parasitized red cell lysis, either direction – P. falciparum Indochina, OD700, 3 h, PSAC antagonist project, primary screen (AID 1156). Conditions: P. falciparum-infected erythrocytes, osmotic lysis, higher = more signal, called active from +8 up or from −8 down.
Test [6] is described as follows: plasmodial surface anion channel blockers, osmotic lysis – cell-based, P. falciparum Indochina, OD700, 18 h, primary screen (AID 1157). Conditions: P. falciparum Indochina infected erythrocytes, osmotic lysis OD700, 18 h; higher = more signal, called active from +8 up or from −8 down.
A short description of test [7]: S6 kinase pathway phospho-S6 level changes – cell-based, A549, cytoblot, luminescence, serum-stimulated, primary screen (AID 1158).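 Also: serum-stimulated A549 lung adenocarcinoma cells; signal is phosphorylated S6 detected by cytoblot immunostaining with HRP secondary.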 Conditions: 5 h, higher = more signal.
Test [8] has as its target NADPH oxidase 2 (Homo sapiens) (UniProt P04839). Put plainly: compounds shifting NOX2 Amplex Red fluorescence – cell-based, HEK293-NOX2, PMA-stimulated, NOX inhibitor project, primary screen (AID 1159). Also: test concentration not given here. Conditions: 45 min, higher = more signal, called active from +8 up or from −8 down.
Test [9] deals with NADPH oxidase 4 (Homo sapiens) (UniProt Q9NPH5). Put plainly: compounds shifting NOX4 Amplex Red fluorescence – cell-based, HEK293-NOX4, tetracycline-induced, NOX inhibitor project, primary screen (AID 1160). Conditions: HEK293-NOX4, Amplex Red H2O2 fluorescence, 45 min; higher = more signal, called active from +8 up or from −8 down.
The target of test [10] is NADPH oxidase 5 (Homo sapiens) (UniProt Q96PH1). As to the kind of experiment: compounds shifting NOX5 Amplex Red fluorescence – cell-based, HEK293-NOX5, NOX inhibitor project, primary screen (AID 1161). Conditions: HEK293-NOX5, ionomycin, 45 min, higher = more signal.
Test [11] in a line: compound effects on lung adenocarcinoma cell viability – A549, calcein-AM fluorescence, 48 h, basal, profiling panel (AID 1162). Also: test concentration not given here. Conditions: higher = more signal.
Test [12] in a line: compound effects on differentiated 3T3-L1 adipocyte viability – cell-based, 3T3-L1 adipocytes, calcein-AM fluorescence, 48 h, basal, profiling panel (AID 1163). Also: test concentration not given here. Conditions: 3T3-L1 adipocytes viability, higher = more signal.
A short description of test [13]: compound effects on hepatocellular carcinoma cell viability – HepG2, calcein-AM fluorescence, 48 h, basal, profiling panel (AID 1164). Also: test concentration not given here. Conditions: higher = more signal.
A short description of test [14]: compound effects on multiple myeloma cell viability – MM1S, calcein-AM fluorescence, 48 h, basal, profiling panel (AID 1165). Also: test concentration not given here. Conditions: higher = more signal.
The nature of test [15]: calcein-AM signal in unstimulated myeloma cells – cell-based, calcein-AM fluorescence, 48 h, PK04 Diversity Set, profiling panel (AID 1166).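 Also: cells grown under basal conditions without added stimulus; test concentration not given here.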 Conditions: RPMI8226 myeloma viability, higher = more signal.
A short description of test [16]: JC-1 mitochondrial signal, unstimulated HepG2 cells – cell-based, JC-1 fluorescence, 24 h, 100 nL compound, profiling panel (AID 1167). Also: test concentration not given here. Conditions: HepG2 mitochondrial potential, higher = more signal.
Test [17] can be described thus: JC-1 mitochondrial signal, unstimulated adipocytes – cell-based, JC-1 fluorescence, 3T3-L1 adipocytes, 24 h, 100 nL compound, profiling panel (AID 1168). Also: test concentration not given here. Conditions: JC-1 mitochondrial fluorescence, higher = more signal, called active from +8 up or from −8 down.
A short description of test [18]: JC-1 mitochondrial signal, unstimulated myeloma cells – cell-based, JC-1 fluorescence, RPMI8226, 24 h, 100 nL compound, profiling panel (AID 1169). Also: test concentration not given here. Conditions: JC-1 mitochondrial potential fluorescence, higher = more signal.
The nature of test [19]: JC-1 mitochondrial signal, unstimulated MM1S myeloma – cell-based, JC-1 fluorescence, 24 h, 100 nL compound, profiling panel (AID 1170). Also: test concentration not given here. Conditions: MM1S mitochondrial potential, higher = more signal.
Test [20] is described as follows: resazurin metabolic signal in A549 cells – cell-based, resazurin fluorescence, 24 h, PK04 Diversity Set, profiling panel (AID 1171). Also: test concentration not given here. Conditions: A549 viability, higher = more signal, called active from +8 up or from −8 down. Background: Resazurin is reduced to fluorescent resorufin, in cell work by metabolically active cells.

Structures are written as SMILES. Activity calls are given as the source filed them.

Sequence of NADPH oxidase 4 (Homo sapiens) (Q9NPH5 whole entry, looked up): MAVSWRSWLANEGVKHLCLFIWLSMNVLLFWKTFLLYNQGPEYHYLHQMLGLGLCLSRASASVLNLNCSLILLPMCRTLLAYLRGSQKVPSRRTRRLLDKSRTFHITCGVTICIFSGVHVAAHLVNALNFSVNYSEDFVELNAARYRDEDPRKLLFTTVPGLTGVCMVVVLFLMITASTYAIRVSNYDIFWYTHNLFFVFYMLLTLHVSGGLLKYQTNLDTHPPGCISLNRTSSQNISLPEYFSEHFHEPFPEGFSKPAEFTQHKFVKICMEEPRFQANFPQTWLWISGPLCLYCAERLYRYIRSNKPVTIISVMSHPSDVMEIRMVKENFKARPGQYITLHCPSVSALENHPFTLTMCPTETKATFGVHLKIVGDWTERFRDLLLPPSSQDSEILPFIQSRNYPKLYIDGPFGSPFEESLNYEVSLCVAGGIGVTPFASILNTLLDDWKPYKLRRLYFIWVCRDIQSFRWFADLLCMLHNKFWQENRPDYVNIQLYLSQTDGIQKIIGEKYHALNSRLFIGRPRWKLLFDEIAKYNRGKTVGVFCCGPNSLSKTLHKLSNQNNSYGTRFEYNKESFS
Sequence of NADPH oxidase 2 (Homo sapiens) (P04839 whole entry, looked up): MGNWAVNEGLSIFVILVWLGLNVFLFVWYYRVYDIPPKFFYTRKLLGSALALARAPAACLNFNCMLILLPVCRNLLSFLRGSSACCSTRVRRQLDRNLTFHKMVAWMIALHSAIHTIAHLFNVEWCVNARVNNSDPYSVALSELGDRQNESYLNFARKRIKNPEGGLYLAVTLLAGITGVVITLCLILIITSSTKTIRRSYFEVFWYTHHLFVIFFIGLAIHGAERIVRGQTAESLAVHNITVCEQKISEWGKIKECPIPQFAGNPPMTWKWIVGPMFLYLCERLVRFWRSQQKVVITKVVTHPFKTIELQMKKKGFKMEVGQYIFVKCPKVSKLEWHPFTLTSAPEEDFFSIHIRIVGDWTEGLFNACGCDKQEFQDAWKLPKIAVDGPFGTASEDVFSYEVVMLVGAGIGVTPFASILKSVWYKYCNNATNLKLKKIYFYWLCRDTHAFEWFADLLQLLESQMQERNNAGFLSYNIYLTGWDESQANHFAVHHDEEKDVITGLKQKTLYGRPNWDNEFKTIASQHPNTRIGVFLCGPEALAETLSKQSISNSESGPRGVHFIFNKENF
Sequence of NADPH oxidase 5 (Homo sapiens) (Q96PH1 whole entry, looked up): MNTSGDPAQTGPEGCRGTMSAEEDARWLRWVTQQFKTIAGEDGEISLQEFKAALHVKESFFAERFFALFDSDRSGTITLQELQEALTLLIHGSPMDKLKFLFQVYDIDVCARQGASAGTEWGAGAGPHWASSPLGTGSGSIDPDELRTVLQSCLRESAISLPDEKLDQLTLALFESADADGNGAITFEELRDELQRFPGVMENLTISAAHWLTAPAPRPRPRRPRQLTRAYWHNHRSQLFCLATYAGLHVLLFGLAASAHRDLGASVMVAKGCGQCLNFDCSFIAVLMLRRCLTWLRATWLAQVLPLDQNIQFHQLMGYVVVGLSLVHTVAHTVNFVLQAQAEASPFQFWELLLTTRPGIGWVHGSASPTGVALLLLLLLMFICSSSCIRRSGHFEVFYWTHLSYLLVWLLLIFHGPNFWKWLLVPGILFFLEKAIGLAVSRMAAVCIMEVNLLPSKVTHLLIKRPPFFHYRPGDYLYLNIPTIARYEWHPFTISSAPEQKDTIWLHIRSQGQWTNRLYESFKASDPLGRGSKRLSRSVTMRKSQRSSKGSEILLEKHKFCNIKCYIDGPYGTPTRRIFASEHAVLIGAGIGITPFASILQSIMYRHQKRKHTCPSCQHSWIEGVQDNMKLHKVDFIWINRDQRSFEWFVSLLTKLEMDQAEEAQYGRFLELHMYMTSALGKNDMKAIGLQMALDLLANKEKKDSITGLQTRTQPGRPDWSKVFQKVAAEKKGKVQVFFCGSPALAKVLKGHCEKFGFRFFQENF

With `Cc1cc(C)c(C(O)C2C=CC3C(=O)N(C)C(=O)C3N2N2CCCCC2)c(C)c1` (stereo not given), the z-score is -1.06 (inactive) in test [1]; -0.245 (inactive) in test [3]; 0.827 (inactive) in test [4]; -0.285 (inactive) in test [5]; 1.12 (inactive) in test [6]; -1.01 in test [7]. For the same molecule, the z-score in test [8] was -0.669 (inactive); in test [9] it was 0.167 (inactive); in test [10], -1.23; in [11] it was -0.905; in [12], -0.878; in test [13], -0.863. For the same molecule, the z-score in [14] is -0.225; in [15], -1.11; in test [16], -1.74; in test [17], -0.721 (inactive); in test [18], 0.935; in test [19], 0.173. In addition, the z-score in [20] was 0.406 (inactive). In [2], this molecule had a composite z-score of 0.554.

As to `COc1cc2c(cc1OC)CN(C(=O)[C@@H]1[C@H]3C(=O)O[C@H](c4ccccc4)[C@H](c4ccccc4)N3[C@H](c3ccccc3OCCO)[C@@]13C(=O)Nc1ccccc13)CC2`, the z-score is 1.47 (inactive) in [1]; 8.6 (active) in test [3]; 3.56 (inactive) in [4]; -0.0442 (inactive) in [5]; 2.22 (inactive) in test [6]; 0.206 in test [7]. Also, the z-score in test [8] is 1.67 (inactive); in test [9] it was 1.02 (inactive); in test [10], 0.901; in [11], -0.225; in test [12], 1.85; in test [13] it was -0.174. Besides, the z-score in test [14] is -0.998; in [15] it was -0.622; in [16], 0.648; in [17], 3.09 (inactive); in test [18], -0.509; in test [19], 0.0343. The z-score in [20] was 0.872 (inactive). Besides, the composite z-score in test [2] is 0.551.

In the case of `C[C@@H]1CC[C@H]2C(=O)N3[C@@H](CC[C@@H](C)[C@@H]3c3cccc(N4CCOCC4)c3)C(=O)N2[C@H]1c1cccc(N2CCOCC2)c1`, the z-score in test [1] is 0.107 (inactive); in [3], 0.43 (inactive); in test [4] it was 0.367 (inactive); in test [5], 0.567 (inactive); in [6], 0.197 (inactive); in [7], 0.348. Also, the z-score in [8] was 1.07 (inactive); in test [9], -1.09 (inactive); in [10], 0.125; in [11], 0.197; in test [12], 1.3; in [13], -0.894. The z-score in test [14] was 0.467; in [15], -0.267; in [16], 1.03; in test [17], 0.543 (inactive); in test [18] it was -0.685; in test [19], 0.713. Besides, in test [20], the z-score was 1.05 (inactive). In test [2], this molecule displayed a composite z-score of 0.191.

Regarding `C=C(CCCC)/C(=C/C[C@@H](OC(=O)c1ccncc1)c1cccc(OCCO)c1)c1cc(C(=O)OC)ccc1OC`, the z-score in [1] was 1.37 (inactive); in test [3], 21 (active); in test [4] it was 3.89 (inactive); in test [5] it was 2.48 (inactive); in test [6], 1.26 (inactive); in [7], -0.365. The z-score in test [8] was 1.33 (inactive); in test [9], 1.62 (inactive); in [10], -0.975; in test [11] it was 1.25; in test [12], -0.209; in test [13], 0.872. For the same molecule, the z-score in test [14] is -2.25; in test [15] it was -2.99; in [16], 2.91; in test [17] it was 0.244 (inactive); in [18], 0.0948; in test [19] it was -0.132. Besides, the z-score in test [20] is 0.767 (inactive). In test [2], this molecule returned a composite z-score of 0.0371.

Consider `COCCCNC(=O)[C@@]1(Sc2ccc(C)cc2)CC(=O)N(Cc2cc(C(F)(F)F)cc(C(F)(F)F)c2)[C@@H]1c1ccc(CO)cc1I`, for which the z-score in [1] was 1.57 (inactive); in [3], 2.3 (inactive); in [4] it was 1.08 (inactive); in test [5] it was -0.34 (inactive); in [6] it was 0.278 (inactive); in [7], 0.411. Also, the z-score in test [8] was 2.35 (inactive); in test [9], -0.978 (inactive); in test [10] it was 1.75; in test [11], 0.697; in test [12], 1.34; in test [13], -0.632. Besides, the z-score in test [14] is -2.24; in test [15] it was -2.34; in test [16] it was 0.0901; in test [17] it was 0.135 (inactive); in test [18], -0.00613; in test [19], -0.315. Moreover, the z-score in [20] is 0.555 (inactive). Moreover, the composite z-score in [2] amounted to 0.162.

For `Cc1ccc(S(=O)(=O)c2cc3oc2CC[C@@H](CO)NC(=O)N(C)Cc2cn(nn2)C[C@H](Cc2ccccc2)NC3=O)cc1`, the z-score is 3.05 (inactive) in test [1]; 28.3 (active) in test [3]; 13.3 (active) in test [4]; 0.208 (inactive) in test [5]; 2.03 (inactive) in [6]; 0.533 in [7]. In addition, the z-score in test [8] is 0.644 (inactive); in [9], 0.743 (inactive); in test [10] it was 0.648; in test [11], 1.66; in test [12], -0.129; in test [13] it was 0.372. Moreover, the z-score in [14] was -0.971; in test [15], 1.28; in test [16], 1.35; in test [17] it was 0.856 (inactive); in [18] it was 0.501; in test [19] it was 0.536. The z-score in test [20] was 1.39 (inactive). Besides, the composite z-score in test [2] is -0.234.

Regarding `O=C1C2C=CC(C(O)c3ccccc3)N(n3cnnc3)C2C(=O)N1Cc1ccccc1` (stereo not given), the z-score was -0.678 (inactive) in [1]; 1.23 (inactive) in [3]; -0.137 (inactive) in test [4]; -0.138 (inactive) in [5]; -1.55 (inactive) in test [6]; 0.591 in [7]. The z-score in [8] was 0.569 (inactive); in test [9] it was -0.323 (inactive); in test [10] it was -0.324; in test [11] it was 0.668; in [12], -0.0533; in test [13] it was 0.765. For the same molecule, the z-score in test [14] was 0.2; in test [15], -1.68; in test [16] it was 0.323; in [17], 0.129 (inactive); in test [18], -0.605; in test [19] it was 0.474. Also, the z-score in test [20] is -1.05 (inactive). This molecule registered a composite z-score in test [2] of 0.3.

For the molecule `C=C[C@H](OC)[C@@H](OC(=O)Nc1ccc(SC)cc1)c1ccc(O)c(F)c1`, the z-score was 0.738 (inactive) in test [1]; 25.5 (active) in test [3]; 8.06 (active) in [4]; 1.83 (inactive) in [5]; -0.016 (inactive) in [6]; 0.461 in test [7]. In addition, the z-score in test [8] is -2.96 (inactive); in test [9] it was -1.66 (inactive); in test [10], -1.06; in [11], 0.137; in test [12], 0.0047; in test [13] it was -0.14. The z-score is -0.913 in [14]; -1.07 in [15]; -2.33 in test [16]; 3.02 (inactive) in [17]; -1.09 in test [18]; -0.75 in test [19]. Moreover, in test [20], the z-score was -0.538 (inactive). This molecule registered a composite z-score in [2] of 0.0043.

Consider `CC(C)[Si]1(C(C)C)OCc2cc(C3CC3)nc(-c3ccccc3)c21`, for which the z-score in [1] is 2.37 (inactive); in [3], 2.84 (inactive); in test [4], 0.201 (inactive); in [5] it was 0.531 (inactive); in test [6], -0.15 (inactive); in [7] it was 1.34. In addition, the z-score was 1.86 (inactive) in [8]; 1.06 (inactive) in [9]; -1.28 in test [10]; 0.0145 in test [11]; 1.06 in test [12]; -0.899 in test [13]. Further, the z-score in test [14] is -0.319; in test [15], -1.54; in test [16], -0.012; in test [17], 1.6 (inactive); in test [18], -0.373; in test [19], 0.542. The z-score in test [20] was 1 (inactive). The composite z-score in test [2] is -0.0573.
